Experimental findings from PubChem BioAssay (EPA / NIEHS) are described below.

Values joined by “and” are separate entries in the source; they are usually repeats but may differ in a detail not shown here. Equal values may be shown once. Some compounds were tested as several samples or in several runs, with calls that do not always agree. Active and inactive are the calls of the source. How the source made its calls: active means hit-call score of the fitted dose curve at least 0.9, where 1 is the maximum; inactive means score below 0.9.

A short description of the assay: ATG_PPRE_CIS: Attagene CIS-FACTORIAL HepG2 Assay for human Peroxisome Proliferator-activated Response Element (PPRE) (AID 2282958). The following applies: HepG2 PPRE cis-element reporter, Attagene transcription factor profiling; actives raise or lower the signal. How it is done:
ATG_CIS is a cell-based, multiplexed-readout assay that uses HepG2, a human liver cell line, with measurements taken at 24 hours after chemical dosing in a 24-well plate.ATG_PPRE_CIS is one of 52 assay component(s) measured or calculated from the ATG_CIS assay. It is designed to make measurements of mRNA induction, a form of inducible reporter, as detected with fluorescence intensity signals by Reverse transcription polymerase chain reaction (RT-PCR) and Capillary electrophoresis technology.Data from the assay component ATG_PPRE_CIS was analyzed into 1 assay endpoint. This assay endpoint, ATG_PPRE_CIS, was analyzed with bidirectional fitting relative to DMSO as the negative control and baseline of activity. Using a type of inducible reporter, measures of mRNA for gain or loss-of-signal activity can be used to understand the reporter gene at the transcription factor-level as they relate to the gene PPARA and PPARD and PPARG. Furthermore, this assay endpoint can be referred to as a primary readout, because this assay has produced multiple assay endpoints where this one serves a reporter gene function. To generalize the intended target to other relatable targets, this assay endpoint is annotated to the nuclear receptor intended target family, where the subfamily is non-steroidal.
Human liver HepG2 cells are transiently transfected with multiple reporter transcription units (MRTUs) in 6-well plates using FuGene 6 reagent (Roche; 3 ml FuGene/1 mg DNA). The MRTU constructs are regulated by a cis-regulating element (promoter). […] A major difference between the CIS and TRANS system is that in CIS activities of endogenous TFs are measured, whereas the TRANS assay evaluates changes in activities of exogenous, chimeric NR-Gal4 proteins. […] At the end of 24 hour incubation, total RNA was isolated using TriZol reagent (Invitrogen). The isolated RNA is then reverse-transcribed using oligo(dT) primer and Mo-MLV reverse transcriptase (Invitrogen) with DNAse I (Ambion) treatment for 30 min. The one-tenth of the produced cDNA was amplified by PCR using Taq DNA polymerase (Invitrogen) and two reporter sequence-specific primers. The PCR products were fluorescently labeled by primer extension with 6-arboxyfluorescein (6-FAM) 5'-labeled reporter sequence-specific primer (2 min at 95 C, 20 s at 68 C and 10 min at 72 C) and these products were digested with 5U of HpaI (New England Biolabs) for 2h at 37 C. The fragments were purified using Qiaquick PCR columns (Qiagen), analyzed on an ABI 3130xL genetic analyzer (Applied Biosystems) with peak positions identified by using a set of X-rhodamine (ROX)-labeled MapMarker1000 molecular weight standards (BioVentures). The raw capillary electrophoresis data was processed using Attagraph software (Attagene).
`Cc1c(F)c(F)c(COC(=O)C2C(/C=C(\Cl)C(F)(F)F)C2(C)C)c(F)c1F` (stereo not given): the call was inactive.
The same measure, in the same setting: the entry for `CNC(=O)ON=CC(C)(C)SC` is “inactive”.
One may read the AC50 as the concentration giving half of the maximal activity seen. On to `CON(C)C(=O)Nc1ccc(Cl)c(Cl)c1`, for which the compound was classed as inactive and the AC50 was 69.6 µM (active).
Regarding `CCOC(=O)C(Cl)Cc1cc(-n2nc(C)n(C(F)F)c2=O)c(F)cc1Cl` (stereo not given), the compound was classed as inactive.
As to `COC(=O)N(OC)c1ccccc1COc1ccn(-c2ccc(Cl)cc2)n1`, the AC50 is 0.343 µM (active).
Still for that read-out and setting: the result for `CCCCC(CC)COC(=O)c1ccccc1C(=O)OCC(CC)CCCC` (stereo not given) reads 17.5 µM (active).
Take `COc1cnc(OC)n2nc(NS(=O)(=O)c3c(OCC(F)F)cccc3C(F)(F)F)nc12`: the call was inactive.
`CCc1nn(C)c(C(=O)NCc2ccc(C(C)(C)C)cc2)c1Cl`: the AC50 is 0.462 µM (active).
For `CCCN(CCC)c1c([N+](=O)[O-])cc(S(N)(=O)=O)cc1[N+](=O)[O-]`, the compound was classed as inactive.
In the case of `CC1COC(Cn2cncn2)(c2ccc(Oc3ccc(Cl)cc3)cc2Cl)O1` (stereo not given), the concentration at half-maximal activity (AC50) was 3.17 µM (active).
Turning to `CO/C=C(/C(=O)OC)c1ccccc1Oc1cc(Oc2ccccc2C#N)ncn1`, the compound was classed as inactive.
Regarding `CC1=C(C(=O)Nc2ccccc2)SCCO1`, the compound was classed as inactive.
The same measure, in the same setting: the entry for `COC(=O)C=C(C)OP(=O)(OC)OC` is “inactive”.
Same read-out and setting: the result for `COc1nc(NC(C)C)nc(NC(C)C)n1` reads “inactive”; that for `CC(C)Oc1cc(-n2nc(C(C)(C)C)oc2=O)c(Cl)cc1Cl`, “inactive”; that for `C=CC1(C)OC(=O)N(c2cc(Cl)cc(Cl)c2)C1=O` (stereo not given), “inactive”.
Turning to `N#Cc1cc(Br)c(O)c(Br)c1`, the AC50 is 21.1 µM (active).
In the case of `CS/C(C)=N/OC(=O)N(C)SN(C)C(=O)O/N=C(\C)SC`, the compound was called inactive.
In the case of `COC(=O)C(C)Oc1ccc(Oc2ccc(Cl)cc2Cl)cc1` (stereo not given), the AC50 is 18.7 µM (active) and 11 µM (active) and 23 µM (active).
Turning to `CN(C)C(=S)SSC(=S)N(C)C`, the call was inactive.
On to `CCOC(=O)CC(SP(=S)(OC)OC)C(=O)OCC` (stereo not given), for which the AC50 was 83.1 µM (active) and 32.5 µM (active).
As to `CCON=C(CC)C1=C(O)CC(c2c(C)cc(C)cc2C)CC1=O` (stereo not given), the outcome was inactive.
Regarding `Cc1ccc(-c2c(Cl)nc(C#N)n2S(=O)(=O)N(C)C)cc1`, the half-maximal activity concentration (AC50) was 11.9 µM (active).
As to `O=C(Nc1ccccc1)Nc1ccnc(Cl)c1`, the concentration at half-maximal activity (AC50) was 22.6 µM (active).
Regarding `COc1ccc(C(c2ccc(OC)cc2)C(Cl)(Cl)Cl)cc1`, the compound was classed as inactive.
Still for that read-out and setting: the result for `CC(C)C1(C)N=C(c2nc3ccccc3cc2C(=O)O)NC1=O` (stereo not given) reads “inactive”; that for `N#CC(CCc1ccc(Cl)cc1)(Cn1cncn1)c1ccccc1` (stereo not given), “inactive”.
`N#Cc1nn(-c2c(Cl)cc(C(F)(F)F)cc2Cl)c(N)c1S(=O)C(F)(F)F` (stereo not given): the AC50 is 22.8 µM (active) and the call was inactive.
Consider `CCOc1cc(Oc2ccc(C(F)(F)F)cc2Cl)ccc1[N+](=O)[O-]`, for which the AC50 is 13.7 µM (active).
For `COP(N)(=O)SC` (stereo not given), the call was inactive.
Still for that read-out and setting: the entry for `OC(c1ccc(Cl)cc1)(c1cncnc1)c1ccccc1Cl` (stereo not given) is “inactive”.
Consider `CCCCNC(=O)OCC#CI`, for which the AC50 was 26.3 µM (active) and the compound was classed as inactive.
Consider `CCNc1nc(Cl)nc(NC(C)C)n1`, for which the result was inactive.
On the same count and under the same terms, the result for `C#CCOS(=O)OC1CCCCC1Oc1ccc(C(C)(C)C)cc1` (stereo not given) reads “inactive”; that for `CCCC1COC(Cn2cncn2)(c2ccc(Cl)cc2Cl)O1` (stereo not given), “inactive”.
In the case of `O=C(O)COc1nc(Cl)c(Cl)cc1Cl`, the AC50 was 50 µM (active).
The same measure, in the same setting: the result for `Fc1ccc(Oc2ccnc3cc(Cl)cc(Cl)c23)cc1` reads 2.17 µM (active).
